In the supplement of paper PMC11417369:
In all, about 25,000 sequences were measured (“ln(normalized median fluorescence intensity)”: median about 9.3, highest 2% from about 10 on). The sample as a whole holds a higher share of the highest values than the screen did.

The sequences below were run on PF3D7_0420300 AP2 domain 1 (GST-tagged) (assay: gcPBM binding intensity (ln(normalized median fluorescence intensity)); higher = stronger DNA binding).
Procedure, shortened: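 GST-tagged P. falciparum DNA-binding domains, expressed in E. coli (about 25 μg on average), were applied for 1 h to an Agilent 4 × 180k array of primer-extended double-stranded 36-bp intergenic genomic probes plus negative controls. The binding buffer was 1× PBS with 1% milk, 0.2 mg/ml BSA, 0.5% salmon testes DNA and 0.03% Triton X-100. Bound protein was detected with Alexa488 anti-GST antibody and scanned at 488 nm. Binding intensity is the highest Masliner-normalised natural-log median intensity across replicate spots of either probe orientation.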

| Sequence | gcPBM binding intensity (ln) |
| --- | --- |
| TATTTATATTTATATACACACATATATACCTATATA [CACACA_site7820] | 9.48 |
| AAATAGATAAACTAAACACACAAAAAAAAAAAAAAT [CACACA_site1179] | 9.84 |
| GTGTATTTTGTGCGCACACACATGCAAAAAGAAATA [CACACA_site6660] | 9.55 |
| ATAAATACTAAAAATGAAATATAGAAAATAGCAATA [CACACA_negctrl_site501] | 9.61 |
| CACAGACACGGACACACACACATATATAATATATAT [CACACA_site4495] | 9.98 |
| TTAACAAATAAACACACACACACACCCAAAAAAAAA [CACACA_site8068] | 10.1 |
| TACACAAAAATAAACACACACACATATAAATAAATA [CACACA_site6599] | 10.2 |
| GGCATGACTATCTGCACACATAAAAATAAGAAATAC [CACACA_site841] | 9.56 |
| AATAAAAAAAAAAAAAAAAAAAAAAAGACACTAAAA [CACACA_negctrl_site1075] | 9.33 |
| TTTTTCTGTTCTTTTTGTACTTAAATATATTTATTT [XGTACX_site5658] | 9.57 |
| ATAGTATACGGACACACACACACACCGATATATATA [CACACA_site5032] | 10.3 |
| AATGCTATCATTAATGCACACATTTAAACTTAATAT [CACACA_site5878] | 9.36 |
| TTTTTATATTTTATTAGTACTTATTATATATATAAT [XGTACX_site4900] | 9.26 |
| AGGATATATAATTAAGTGCATTAATTCAAAATAAAA [GTGCAC_site9702] | 9.17 |
| CTAAAATACGGACACACACACACATATATATATATA [CACACA_site6138] | 10.2 |
| CATATATATTTGTTCACACACACACCCAAAAAAAAA [CACACA_site2476] | 9.99 |
| ATAGTATACAGACACACACACACACCGATATATATA [CACACA_site8511] | 10.3 |
| AATATATAGCTAAAAACACACAAATATATACGCATA [CACACA_site3608] | 9.69 |
| TTAAACTTGAAACACACACACACACCGATATAAAAA [CACACA_site4578] | 10.2 |

| Sequence | gcPBM binding intensity (ln) |
| --- | --- |
| CGCAACACTATTTGGGTGCTCTTCAAAAAAAAAAAA [GTGCAC_site9598] | 8.56 |
| ACATAAAAATTATGCACACTTAATAAAGCGAAATGT [CACACA_site3183] | 9.45 |
| ATATATTATATAAAAAGTACTAAAATAGTAAGATGT [XGTACX_site7493] | 9.65 |
| TAAAAGTTGAAGCACACACACAAAAGAAATACAATA [CACACA_site6649] | 10.1 |
| ACCGTGGGAAGACACACACACACACCCACATATATA [CACACA_site333] | 10.2 |
| AAAAAAAAAAAACACACACACACAAATACATACACA [CACACA_site706] | 10.2 |
| ATTTTTATACGTTTTTTTTTTTTTTTTTTTTATTTA [CACACA_negctrl_site1142] | 9.62 |
| AAAAAAAAAAAACACACACACACACTAGTACATACA [CACACA_site4551] | 10.2 |
| ATATATATAAAACACACACACACATGGTTTAAAACT [CACACA_site4219] | 10.2 |
| ATTTGGCATGGACACACACACACACCGACAGACATA [CACACA_site4491] | 10.2 |
| TAAATTAAAAGACACACACACAAAAAAAAAAAAAAA [CACACA_site7131] | 9.66 |
| TTTTTTTTTGTTTACACACACAAAATATTATATGTA [CACACA_site2470] | 9.66 |
| TATACGTATACCTATACACACATATATATATATATA [CACACA_site1273] | 9.49 |
| TAAAAAAAAAAAAATACACACACACCGATATATATA [CACACA_site8498] | 10.2 |
| TGATAATAAGCATACACACACACACCCAAAAAAAAA [CACACA_site721] | 10.2 |
| AAAAAAAAAAGACACACACACACACGGAGATATATA [CACACA_site6216] | 10.3 |
| AATTAATGGAAACAAGTCAAATGATCTTTATGCATA [TGCATGCA_negctrl_site540] | 9.13 |
| AATAAAAAGTAATAATAACGTATAATTTATTATACT [TGCATGCA_negctrl_site414] | 9.14 |
| CTTACCAAAAAACACACACACACAAAATATATAAAT [CACACA_site1870] | 10.3 |

| Sequence | gcPBM binding intensity (ln) |
| --- | --- |
| TAATAATTATTGCACGCACACAAAAACCTATAGATT [CACACA_site2931] | 9.45 |
| CAAAAACATACCTACACACACAATATGTATAAATAA [CACACA_site7617] | 10 |
| CCATAAAAAGGATACACACACACACGCACATATATA [CACACA_site6550] | 10.2 |
| ACATATACAAAACACACACACAACGTTTTAATAAAT [CACACA_site1979] | 10.1 |
| TTAAATATAAAAAGTAGTACATTTATATTTACCATA [XGTACX_site2962] | 8.96 |
| AAGCATACATCAAGCACACACACACCCACAGAGACA [CACACA_site4362] | 9.89 |
| ATTATAAGAAGGGGGGGTACATAAATATAAATGTAT [XGTACX_site5624] | 10.3 |
| CATTATAAGAAACACACACACATATATATATATATA [CACACA_site1051] | 9.73 |
| TATATATATATGTGTATACACACCTGATAAAGGTAT [CACACA_site2653] | 9.42 |
| CATATAAAAGGACACACACACACATATATATATATA [CACACA_site4674] | 10 |
| TATGCAAGGAACCACACACACACACCCAAATGTATA [CACACA_site750] | 10.1 |
| CACGCACGCAGACACACACACACACGCACATATATA [CACACA_site6303] | 10.3 |
| TTTTTTATTTTGTGCACACACATAAAAATATATATA [CACACA_site761] | 9.5 |
| TAAAAATATATATGATTGCACTTAGGACAATATATA | 9.14 |
| TATACTTTATATATTTTGTATATATATTTTTTTTAT [TGCATGCA_negctrl_site530] | 9.34 |
| TATACATAGAAACACACACACATAAATAAATATATA [CACACA_site1342] | 10.1 |
| CATATACATACACATACACACATACAGACATACACA [CACACA_site6919] | 9.83 |
| ACCAAAAAAAAAAAAAAAAAAATATACATATATATA [GTGCAC_negctrl_site582] | 9.05 |
